Experiment in all cases: NCI-60 one-dose screen, 48 h (100 = growth as untreated, 0 = no growth, -100 = all killed)
Holding throughout (conditions): 10 µM unless noted

Experiment [1] deals with NCI-H23 lung.
Experiment [2] deals with NCI-H226 lung.
The test system of experiment [3] is NCI-H322M lung.
For experiment [4], the system named is HOP-62 NSCLC.
Experiment [5] relates to NCI-H460 lung.
Experiment [6] has as its system HOP-92 NSCLC.
For experiment [7], the system named is NCI-H522 lung.
Experiment [8] concerns A549/ATCC NSCLC.
Experiment [9] deals with 786-0 renal.
Experiment [10] concerns COLO 205 colon.

Compounds without any hit were thinned out: in the full panel of roughly 83,000, 20% have a hit.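 Each cell line was grown in a 96-well plate and treated with one concentration of compound for 48 hours. Values below 10 were considered active.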 A number with no mark means an inactive call. Activity calls are given as the source filed them.

For `Cn1cc(C=O)c2ccccc21`, the growth was 96.4% in experiment [1]; 95.2% in [2]; 97.8% in experiment [3]; 95.9% in [4]; 104% in experiment [5]; 87.6% in [6]. Besides, the growth in experiment [7] is 98.3%; in [8] it was 104%; in experiment [9], 99.2%; in experiment [10] it was 104%.

As to `COc1cccc(NC(=O)Cn2cc3c(=O)oc4ccccc4c3n2)c1`, the growth in experiment [1] is 102%; in [2], 104%; in experiment [3], 98.9%; in [4] it was 116%; in experiment [5] it was 101%; in experiment [6], 93.8%. Also, the growth in experiment [7] was 83.1%; in experiment [8] it was 105%; in experiment [9], 98.4%; in [10], 101%.

Turning to `CC(=O)Nc1nc(C(=O)N2N=C(C)/C(=C/c3ccccc3)C2=O)cs1`, the growth in experiment [1] was 108%; in [2] it was 107%; in experiment [3], 102%; in experiment [4] it was 99.8%; in experiment [5], 106%; in experiment [6] it was 108%. For the same compound, the growth is 85.4% in [7], 101% in [8], 105% in [9] and 103% in [10].

For `Cc1ccc(OCCn2c(C)nn(-c3ccc(Cl)cc3)c2=O)cc1`, the growth is 94.7% in experiment [1]; 108% in experiment [2]; 108% in experiment [3]; 103% in [4]; 106% in experiment [5]; 84.1% in experiment [6]. Besides, the growth in experiment [7] is 106%; in experiment [8], 100%; in experiment [9], 100%; in experiment [10], 115%.

For `N#Cc1ccc(NC(=O)c2ccc3cccnc3c2O)cc1`, the growth is 43.7% in experiment [1]; 45.2% in experiment [2]; 27.7% in experiment [3]; 14.6% in experiment [4]; 4.71% (active) in experiment [5]; 71.4% in experiment [6]. Further, the growth in [7] is 18.6%; in [8] it was 15.1%; in experiment [9], 10.2%; in experiment [10], 11.2%.

Regarding `COc1ccccc1OCC(=O)Nc1sc2c(c1C(N)=O)CCC2`, the growth in experiment [1] is 114%; in experiment [2], 80.7%; in [3], 105%; in experiment [4], 49.7%; in experiment [5], 25.6%; in experiment [6], 2.69% (active). Moreover, the growth in experiment [7] is 84.1%; in [8] it was 85.8%; in experiment [9], 75.1%; in experiment [10], 86.1%.

Consider `O=c1cc(C2NCCc3c2[nH]c2ccccc32)c2c(ccc3ccccc32)o1` (stereo not given), for which the growth in [1] is 79.6%; in experiment [2] it was 77%; in experiment [3] it was 62.7%; in [4], 82.4%; in [5], 48.1%; in experiment [6], 41%. Further, the growth was 62.4% in experiment [7], 67.9% in [8], 59.1% in [9] and 65.3% in [10].

In the case of `Cn1c(-c2nonc2NC(=O)c2ccc(F)cc2)nc2ccccc21`, the growth in experiment [1] is 108%; in [2] it was 96%; in [3], 102%; in experiment [4] it was 120%; in [5], 101%; in experiment [6], 104%. In addition, the growth in experiment [7] was 95.2%; in experiment [8], 98.1%; in experiment [9], 98.6%; in experiment [10] it was 117%.

With `Clc1ccc(-c2nc(-c3ccco3)cn3ccnc23)cc1`, the growth in experiment [1] was 61%; in experiment [2] it was 46.3%; in [3], 11.4%; in experiment [4], 31.4%; in [5], 14.5%; in experiment [6], 34.7%. In addition, the growth in experiment [7] was 61.5%; in [8], -1.62% (active); in experiment [9], -41.1% (active); in experiment [10], 75%.

`COc1cccc(-c2nc3sccn3c2-c2ccnc(NCCNS(=O)(=O)c3ccccc3)n2)c1`: the growth was 65.8% in experiment [1]; 43.1% in experiment [2]; 81.7% in experiment [3]; 114% in [4]; 62.4% in experiment [5]; 62.6% in experiment [6]. Moreover, the growth in experiment [7] was 49.5%; in experiment [8], 64.8%; in [9], 56.7%; in [10], 34.1%.

In the case of `Cc1nn(-c2ccc(Cl)cc2)c(=O)n1CCOc1ccccc1Cl`, the growth in experiment [1] is 91.6%; in [2] it was 103%; in [3], 111%; in experiment [4] it was 75.2%; in experiment [5], 87.2%; in experiment [6] it was 78.4%. The growth in [7] is 116%; in experiment [8] it was 89.9%; in experiment [9] it was 93.7%; in experiment [10], 101%.

As for `Cc1cc2c(C(C)C)c(O)c(O)c(C=NCCCCC(=O)O)c2c(O)c1-c1c(C)cc2c(C(C)C)c(O)c(O)c(C=NCCCCC(=O)O)c2c1O`, the growth in [1] is 33.8%; in [2], 85.2%; in experiment [3], 46%; in [4] it was 50%; in experiment [5], 23.8%; in experiment [6], 22.6%. Besides, the growth in [7] is 23.4%; in experiment [8], 49.1%; in experiment [9], 49.1%; in experiment [10], 41.1%.

As to `CC(=O)c1cc(C(=O)c2ccc3c(c2)Sc2ccccc2N3)c2cc(C)ccn12`, the growth in experiment [1] is 16.5%; in experiment [2], 56.6%; in [3], 35.1%; in experiment [4], 21.1%; in [5] it was 1.02% (active); in [6], 42.6%. The growth in [7] was -47.9% (active); in [8] it was 14.5%; in experiment [9], 9.68% (active); in experiment [10], -62.2% (active).

Regarding `c1ccc2c(c1)Oc1ccccc1C2C1c2ccccc2Oc2ccccc21`, the growth in [1] was 90.6%; in [2], 103%; in experiment [3] it was 94.1%; in [4], 89.6%; in experiment [5] it was 95.9%; in experiment [6], 94.8%. Besides, the growth in [7] was 87.6%; in [8] it was 88.3%; in experiment [9] it was 94.1%; in experiment [10] it was 99.5%.

In the case of `NC(CC(N)C(=O)O)C(=O)O` (stereo not given), the growth in [1] was 107%; in experiment [2], 103%; in experiment [3] it was 103%; in [4] it was 117%; in [5], 108%; in experiment [6], 115%. The growth was 79.7% in experiment [7], 99.4% in [8], 105% in [9] and 115% in experiment [10].

`COc1ccc(N=C2NN=C(c3ccc(F)cc3)CS2)cc1OC`: the growth in [1] was 104%; in experiment [2], 78.5%; in experiment [3], 96.4%; in experiment [4], 96.3%; in experiment [5], 107%; in experiment [6], 72.8%. In addition, the growth in experiment [7] is 89%; in [8], 92.4%; in experiment [9], 88%; in [10] it was 98.7%.

Take `COc1ccc(S(=O)(=O)Nc2cc(/C=C\c3cc(OC)c(OC)c(OC)c3)cc(OC)c2OC)cc1OC`: the growth is 31.4% in [1]; 66.6% in [2]; 55.2% in experiment [3]; 52.3% in experiment [4]; 11.4% in [5]; 43.3% in experiment [6]. Further, the growth in [7] was 37.4%; in experiment [8], 34%; in experiment [9], 18%; in experiment [10], -47.4% (active).

Regarding `CN1CCN(CCCOc2ccc3nc(Nc4ccc(C(F)(F)F)c(Cl)c4)ccc3c2)CC1`, the growth is 38.1% in experiment [1]; 54.1% in experiment [2]; -5.95% (active) in [3]; -21.7% (active) in [4]; -40% (active) in experiment [5]; 7.32% (active) in experiment [6]. In addition, the growth in experiment [7] is -37.8% (active); in [8] it was 3.9% (active); in [9] it was -60.9% (active); in [10] it was -77.9% (active).

In the case of `COc1ccc(C(=O)c2cc(OC)c(OC)c(OC)c2)cc1/C=C/C(=O)c1ccc2c(c1)OCO2`, the growth in experiment [1] is -3.44% (active); in [2], 0.564% (active); in experiment [3], 52.9%; in experiment [4], 69.8%; in [5], 14.6%; in experiment [6] it was 64%. The growth in [7] is -43% (active); in experiment [8], 53.5%; in experiment [9] it was 29.6%; in experiment [10] it was 27.9%.

`O=C(COc1ccccc1)N1N=C(c2ccc(Cl)cc2)CC1c1c[nH]c2ccccc12` (stereo not given): the growth in [1] was 76.1%; in [2], 65.2%; in experiment [3], 86.4%; in experiment [4] it was 66.6%; in experiment [5], 47.9%; in experiment [6] it was 62.1%. The growth in experiment [7] was 73.9%; in experiment [8], 58.4%; in experiment [9], 71%; in experiment [10] it was 86.9%.

`COc1cc2c(cc1OCCCCn1c(-c3cc(=O)c4ccccc4o3)nc3ccccc31)N=C[C@@H]1CCCN1C2=O`: the growth is 101% in experiment [1]; 101% in experiment [2]; 108% in experiment [3]; 105% in experiment [4]; 112% in experiment [5]; 66.5% in experiment [6]. In addition, the growth in experiment [7] is 66.7%; in experiment [8] it was 90.5%; in experiment [9], 108%; in experiment [10] it was 104%.

For the compound `CC(Br)C(OC(=O)c1ccccc1Cl)c1cc2c(cc1Br)OCO2` (stereo not given), the growth is 78.3% in [1]; 76.6% in experiment [2]; 82.7% in experiment [3]; 108% in experiment [4]; 91.8% in [5]; 68.5% in [6]. Moreover, the growth is 87.9% in experiment [7], 91.5% in experiment [8], 80.7% in experiment [9] and 126% in experiment [10].

For `COc1cc(C(=O)/C=C/c2cc(C(=O)c3cc(OC)c(OC)c(OC)c3)ccc2OC)ccc1N`, the growth is -29.8% (active) in experiment [1]; -38.7% (active) in experiment [2]; 7.82% (active) in [3]; 43.2% in experiment [4]; -15.6% (active) in experiment [5]; 46.1% in experiment [6]. The growth in [7] was -58.9% (active); in experiment [8], 18.5%; in [9], 10.5%; in experiment [10], -58.8% (active).

Turning to `COc1cc2c3c(c(=O)oc2cc1OS(=O)(=O)c1ccc(C(F)(F)F)cc1)CCCCC3`, the growth in experiment [1] was 76.8%; in experiment [2], 77.8%; in [3] it was 84.9%; in experiment [4], 64%; in experiment [5], 89.9%; in [6], 56.8%. Besides, the growth in [7] was 71.6%; in experiment [8] it was 75.4%; in experiment [9] it was 72.2%; in [10] it was 93.1%.

As to `CC(=O)C1CCC(C)=CC1=O` (stereo not given), the growth in experiment [1] was 102%; in experiment [2], 104%; in experiment [3], 85.8%; in experiment [4], 111%; in experiment [5], 106%; in experiment [6], 96.9%. For the same compound, the growth in experiment [7] is 89.7%; in experiment [8], 98.3%; in experiment [9] it was 91.8%; in [10], 116%.

For the compound `CC(=O)Nc1nc(C(=O)N2N=C(C)/C(=C/c3cccs3)C2=O)cs1`, the growth in experiment [1] was 107%; in experiment [2], 101%; in experiment [3], 95.4%; in experiment [4], 99.1%; in experiment [5], 107%; in experiment [6], 99.1%. The growth in experiment [7] was 86.6%; in experiment [8], 101%; in experiment [9] it was 102%; in experiment [10] it was 104%.

With `CC1Cc2c(N(C)C)ncnc2N(C)c2ccc(O)cc21` (stereo not given), the growth was 92.8% in experiment [1]; 104% in [2]; 96.5% in experiment [3]; 72.8% in experiment [4]; 97.7% in experiment [5]; 81.2% in experiment [6]. The growth in experiment [7] was 49.1%; in [8], 85.1%; in experiment [9], 81.4%; in experiment [10] it was 103%.

Source of the values: PubChem BioAssay (NCI).
